Our source for the z-score values is PubChem BioAssay.

A short description of assay [1]: A549 cell viability effects, profiling panel, calcein-AM fluorescence, 48 h, basal (AID 1162). To be noted: higher = more signal.
Assay [2] can be described thus: adipocyte viability effects, profiling panel, cell-based, 3T3-L1 adipocytes, calcein-AM fluorescence, 48 h, basal (AID 1163). To be noted: 3T3-L1 adipocytes viability, higher = more signal.
A short description of assay [3]: HepG2 cell viability effects, profiling panel, calcein-AM fluorescence, 48 h, basal (AID 1164). To be noted: higher = more signal.
A short description of assay [4]: MM1S cell viability effects, profiling panel, calcein-AM fluorescence, 48 h, basal (AID 1165).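 Further: viability of MM1S multiple myeloma cells under basal unstimulated conditions.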 To be noted: higher = more signal.
Assay [5] is described as follows: basal RPMI8226 viability, no added stimulus, profiling panel, cell-based, calcein-AM fluorescence, 48 h, PK04 Diversity Set (AID 1166).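 Further: cells grown under basal conditions without added stimulus.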 To be noted: RPMI8226 myeloma viability, higher = more signal.
Assay [6] can be described thus: basal HepG2 mitochondrial membrane potential changes, profiling panel, cell-based, JC-1 fluorescence, 24 h, 100 nL compound (AID 1167). Particulars: higher = more signal.
Assay [7] is described as follows: basal 3T3-L1 adipocyte mitochondrial potential changes, profiling panel, cell-based, JC-1 fluorescence, 3T3-L1 adipocytes, 24 h, 100 nL compound (AID 1168). Particulars: JC-1 mitochondrial fluorescence, higher = more signal, called active from +8 up or from −8 down.
The nature of assay [8]: basal RPMI8226 mitochondrial membrane potential changes, profiling panel, cell-based, JC-1 fluorescence, 24 h, 100 nL compound (AID 1169). Particulars: RPMI8226 myeloma, JC-1 mitochondrial potential fluorescence, higher = more signal.
Assay [9] can be described thus: basal MM1S mitochondrial membrane potential changes, profiling panel, cell-based, JC-1 fluorescence, 24 h, 100 nL compound (AID 1170). To be noted: higher = more signal.
Assay [10] is described as follows: A549 lung cancer cell viability effects, profiling panel, resazurin fluorescence, 24 h, PK04 Diversity Set (AID 1171). To be noted: higher = more signal, called active from +8 up or from −8 down.

Molecules are shown by their SMILES. The source made the active and inactive calls.
Further: test concentration not given here.

Turning to `CCN1C(=O)[C@H]2[C@H]3[C@H](O)[C@H](O)CC(=NOC(C)CN4CCCc5nc(C)c(C)cc54)[C@@H]3CC[C@H]2C1=O` (stereo not given in full), the z-score in assay [1] is 0.355; in [2] it was -0.769; in [3], -0.283; in assay [4], -1.78; in assay [5] it was -0.99; in [6], 0.128. For the same molecule, the z-score is -0.886 (inactive) in [7], 0.534 in [8], -0.902 in [9] and -0.696 (inactive) in assay [10].
Take `CCN1C(=O)[C@H]2[C@H]3[C@H](O)[C@H](O)CC(=NOC[C@@H](O)[C@H]4O[C@@H]5OC(C)(C)O[C@@H]5[C@H]4O)[C@@H]3CC[C@H]2C1=O`: the z-score in assay [1] was 0.725; in [2], -0.532; in assay [3], 0.282; in assay [4] it was 0.388; in assay [5], 0.12; in assay [6], 0.0654. Also, the z-score in [7] was 0.141 (inactive); in assay [8], 0.71; in assay [9] it was -0.481; in [10], -0.794 (inactive).
On to `COc1ccc(O[C@H]2C=C[C@@H](C#Cc3ccccc3)O[C@@H]2CO)cc1`, for which the z-score was -0.167 in assay [1]; 0.956 in [2]; -1.03 in assay [3]; -3.57 in [4]; -3.67 in [5]; -1.19 in [6]. In addition, the z-score in assay [7] was -0.252 (inactive); in assay [8], -0.891; in assay [9], -1.46; in assay [10] it was 0.447 (inactive).
On to `O=C(NN=C1C[C@@H](O)[C@@H](O)[C@@H]2[C@@H]3C(=O)N(c4ccc(F)cc4F)C(=O)[C@@H]3CC[C@H]12)OCc1ccccc1`, for which the z-score in assay [1] is -0.299; in assay [2] it was -0.198; in [3], -1.39; in assay [4], -0.46; in [5] it was 0.707; in assay [6], 0.344. Moreover, the z-score in assay [7] is 0.533 (inactive); in assay [8], 0.0563; in assay [9] it was -0.741; in [10], 1.88 (inactive).
In the case of `CCC1=NOC(CCC2CC(OC(=O)NCc3cccc4c3OCO4)CC3(CCCC(COC(=O)NCCc4ccc(Cl)cc4)O3)O2)C1` (stereo not given), the z-score is -0.584 in assay [1]; -0.55 in assay [2]; -0.303 in assay [3]; 0.396 in assay [4]; -0.961 in [5]; -0.803 in assay [6]. The z-score in assay [7] was 0.453 (inactive); in assay [8], 0.0772; in [9], -0.398; in [10] it was 0.137 (inactive).
For `COC(=O)CC=C[C@@H](C)[C@@H](C=NOC[C@@H](O)COCc1ccco1)OC`, the z-score was 1.3 in assay [1]; -0.921 in [2]; 0.436 in assay [3]; 0.195 in [4]; 0.598 in assay [5]; -0.327 in [6]. The z-score is 0.499 (inactive) in [7], 0.501 in assay [8], -0.281 in assay [9] and -0.329 (inactive) in [10].
In the case of `O=C1[C@H]2[C@H]3[C@H](O)[C@H](O)CC(=NO[C@@H]4O[C@H](CO)[C@@H](O)[C@H](O)[C@H]4O)[C@H]3CC[C@H]2C(=O)N1c1ccc(F)cc1F`, the z-score in assay [1] is -0.32; in assay [2], 0.528; in [3], -0.846; in [4] it was 0.0224; in assay [5], -0.3; in assay [6], 0.419. Further, the z-score in assay [7] is -0.35 (inactive); in assay [8], -0.177; in assay [9], -0.709; in [10] it was 1.09 (inactive).
For `CC(=O)OC[C@H]1O[C@H](CCON=C(C)C)C=C[C@@H]1OC(C)=O`, the z-score in [1] is 0.191; in [2], 0.0363; in assay [3], -0.0004; in assay [4] it was -0.719; in [5], -1.12; in [6], -0.331. In addition, the z-score in assay [7] is -0.681 (inactive); in assay [8], 0.636; in assay [9], -0.57; in assay [10] it was -0.426 (inactive).
For `C[C@@H]1CC[C@@H](C(=O)O)N[C@H]1c1cccc(N2CCOCC2)c1`, the z-score was 1.03 in assay [1]; -0.219 in [2]; 0.0881 in assay [3]; 0.401 in [4]; 1.07 in [5]; 1.66 in [6]. The z-score was 0.631 (inactive) in assay [7], -0.157 in assay [8], -0.144 in assay [9] and 0.148 (inactive) in assay [10].
Turning to `CO[C@H]1COC(=O)[C@H](C)COC(=O)[C@H](C)NC(=O)CC=C[C@H]1C`, the z-score in assay [1] is -0.0718; in assay [2] it was 0.996; in assay [3], -0.248; in assay [4], 0.0627; in assay [5], 0.286; in assay [6], 0.708. For the same molecule, the z-score in assay [7] is 0.475 (inactive); in [8] it was -0.218; in assay [9] it was 1.3; in assay [10], 0.724 (inactive).
On to `COC(=O)C1=C(C)N(Cc2ccccc2)C2=C3C(=O)OCC[C@@H]3[C@@](O)(C(=O)OC)C(=O)N2[C@@H]1c1ccccc1`, for which the z-score in [1] was 1.62; in assay [2], -0.792; in assay [3], 0.24; in [4], 0.489; in assay [5] it was -0.755; in assay [6], 1.85. The z-score is -1.11 (inactive) in [7], -0.391 in assay [8], -0.91 in assay [9] and 0.56 (inactive) in assay [10].
In the case of `COC(=O)[C@H](CCSC)NC(=O)CC=C[C@@H](C)CO`, the z-score in assay [1] is -0.493; in assay [2], -0.169; in assay [3] it was 0.0826; in assay [4], -1.12; in assay [5], -0.581; in assay [6], 0.705. Further, the z-score is -0.645 (inactive) in [7], -0.545 in assay [8], -1.62 in [9] and -0.812 (inactive) in [10].
Regarding `COC(=O)[C@H](Cc1ccccc1)NC(=O)[C@@H](C)CO`, the z-score in assay [1] was -0.457; in assay [2], 0.802; in assay [3], -0.196; in [4], -2.56; in assay [5] it was -2.56; in assay [6], 0.892. The z-score in assay [7] is -0.218 (inactive); in [8], -0.186; in assay [9] it was -0.209; in [10] it was -0.234 (inactive).
In the case of `COC(=O)[C@@H]1CC[C@H](C)[C@@H](c2ccc(Br)cc2)N1`, the z-score in [1] is 0.23; in assay [2], 0.309; in assay [3], -0.183; in assay [4], 0.125; in assay [5] it was 0.0204; in [6], -0.0948. For the same molecule, the z-score is -0.644 (inactive) in [7], -0.295 in assay [8], 0.214 in assay [9] and -0.284 (inactive) in assay [10].
On to `CC=CC1=C(CO)[C@H](O)[C@H]2O[C@H]2[C@@H]1O`, for which the z-score in [1] was -0.37; in assay [2], 0.309; in [3] it was 0.366; in [4] it was -0.948; in assay [5], -0.671; in assay [6] it was -0.206. Moreover, the z-score in [7] is 0.00909 (inactive); in [8] it was -0.225; in assay [9] it was -0.244; in assay [10] it was -0.337 (inactive).
As to `CCOC(=O)CCN1C(=O)[C@H]2[C@H]3[C@H](O)[C@H](O)CC(=NO[C@@H]4O[C@H](CO)[C@@H](O)[C@H](O)[C@H]4O)[C@H]3CC[C@H]2C1=O`, the z-score is 0.484 in assay [1]; -0.961 in assay [2]; -0.898 in [3]; -0.359 in assay [4]; -0.0451 in [5]; -1.13 in assay [6]. Besides, the z-score in [7] was -0.647 (inactive); in assay [8], -0.225; in assay [9], -0.171; in assay [10], -0.292 (inactive).
